Screening results deposited in PubChem by National Center for Advancing Translational Sciences (NCATS).
This is a sample that favours compounds with a hit; in the whole collection about 4.2% have one here.
Sfp PPTase inh – qHTS Assay for Inhibitors of Bacillus subtilis Sfp phosphopantetheinyl transferase (PPTase); 4'-phosphopantetheinyl transferase ffp (Bacillus subtilis), Q9F4F7; Biochemical Sfp PPTase activity, qHTS; Potency, µM, without a hit: largest response in the series, negative = inhibition, hits mostly inhibitors; 310,000 tested, 3.5% active; AID 1490, 2009;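 also: the enzyme is Sfp with the accession as filed and its product quenches rhodamine fluorescence; 0% = enzyme reaction without inhibitor and -100% = no enzyme wells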
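Step 1, compound plus 15 nM Sfp-PPTase, 15 min, room temperature. Step 2, add rhodamine-CoA (5 uM) and BHQ-2-YbbR (12.5 uM). Step 3, read 525/598 nm fluorescence at 0 and 30 min.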
12-LOX inh – Primary qHTS assay for inhibitors of human arachidonate 12S-lipoxygenase (ALOX12): Round 2. Polyunsaturated fatty acid lipoxygenase ALOX12 (Homo sapiens), P18054. purified 12hLO, xylenol orange hydroperoxide absorbance. Potency, µM (series often up to 108 µM), without a hit: at the top dose activity change, negative = inhibition, hits mostly inhibitors. 580,000 tested, 1.1% active; also: % is scaled to controls: 0 for no effect and ±100 for the full control effect
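Purified human 12hLO at 150 nM in 25 mM Hepes, 0.01% Triton X-100, pH 7.0, preincubated 15 min at room temperature with compound. Reaction started with 40 uM arachidonic acid, 30 min at room temperature. Hydroperoxide measured by Fe-xylenol orange, 573/405 nm absorbance ratio.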
VDR inh – Inhibitors of the vitamin D receptor (VDR): qHTS | 400,000 tested, 0.93% active | Potency, µM, without a hit: max response, negative = inhibition, actives largely listed as inhibitors | VDR-SRC2-3 peptide fluorescence polarization, 2 h | Vitamin D3 receptor (Homo sapiens), P11473; also: % is scaled to controls: 0 for no effect and ±100 for the full control effect
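Compounds are added to VDR with labelled SRC2-3 coactivator peptide and held 2 h at room temperature. Inhibition of the VDR–peptide interaction is then read as a change in fluorescence polarization.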
PLK1 PBD inh – qHTS for Inhibitors of PLK1-PDB (polo-like kinase 1 - polo-box domain): Primary Screen; Serine/threonine-protein kinase PLK1 (Homo sapiens), P53350; Plk1 PBD binding of FITC phosphopeptide, fluorescence polarization; Potency, µM, for the others: max response, negative = inhibition, hits mostly inhibitors; 360,000 tested, 2.8% active; AID 720504, 2013; also: series mostly up to about 57 µM; % is scaled to controls: 0 for no effect and ±100 for the full control effect; nearly all actives have a fitted effect of over 65% in size
Target sequence (P53350 whole entry, looked up, the tested form may be a part): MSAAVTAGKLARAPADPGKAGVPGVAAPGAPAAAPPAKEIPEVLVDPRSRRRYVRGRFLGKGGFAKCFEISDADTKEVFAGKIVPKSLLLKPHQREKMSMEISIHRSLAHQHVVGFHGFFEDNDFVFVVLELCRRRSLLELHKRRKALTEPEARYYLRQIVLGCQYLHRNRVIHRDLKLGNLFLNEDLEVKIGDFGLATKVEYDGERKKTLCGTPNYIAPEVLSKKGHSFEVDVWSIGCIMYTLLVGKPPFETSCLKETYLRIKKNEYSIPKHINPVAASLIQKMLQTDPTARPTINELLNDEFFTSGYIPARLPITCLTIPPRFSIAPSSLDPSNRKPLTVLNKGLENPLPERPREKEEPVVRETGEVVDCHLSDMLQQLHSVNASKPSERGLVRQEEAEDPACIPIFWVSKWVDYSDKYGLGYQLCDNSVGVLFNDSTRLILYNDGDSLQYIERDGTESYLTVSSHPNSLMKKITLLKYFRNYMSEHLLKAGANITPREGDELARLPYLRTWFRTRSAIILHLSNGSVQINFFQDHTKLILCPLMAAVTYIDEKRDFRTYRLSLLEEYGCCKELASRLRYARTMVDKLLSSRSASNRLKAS
VDR confirm – qHTS for Inhibitors of the vitamin D receptor (VDR): Hit Validation in Primary Screen; 840 tested, 89% active; shares compounds with VDR inh; Potency, µM, actives largely listed as inhibitors; VDR-coactivator inhibition assay, qHTS confirmation
VDR FP – qHTS for Inhibitors of the vitamin D receptor (VDR): Hit Validation using a Fluorescein Assay; shares compounds with VDR inh; VDR-coactivator binding, fluorescein fluorescence polarization; Potency, µM (highest dose often 57.1 µM), without a hit: at the highest dose activity change, negative = inhibition, most hits filed as inhibitors; 840 tested, 48% active; AID 602200, 2012
VDR bla – qHTS for Inhibitors of the vitamin D receptor (VDR): Hit Validation using a Beta-Lactamase Assay | shares compounds with VDR inh | VDR beta-lactamase reporter cells, FRET ratio; cells co-treated with VDR agonist LG190178 | Potency, µM (highest dose often 46.1 µM), for the others: at the highest dose activity change, negative = inhibition, usual class: inhibitors | 840 tested, 23% active; also: % is scaled to controls: 0 for no effect and ±100 for the full control effect
VDR cytotox – qHTS for Inhibitors of the vitamin D receptor (VDR): Hit Validation using a Cytotoxicity Assay | shares compounds with VDR inh | cytotoxicity counter-screen, cell viability, qHTS | Potency, µM (doses to about 48.3 µM), for the others: top-dose activity change, negative = cytotoxicity, hits mostly cytotoxic | 840 tested, 18% active;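 also: plate controls were DMSO for no effect and high-concentration cycloheximide for full effect; nearly all actives have a fitted effect of over 75% in size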
* = called active by the depositor; [ ] = another dose, or the depositor's remark. Calls follow the shape of the dose curve; as a rule, active = well fitted curve in the direction sought with a large enough effect; inconclusive = small, poorly fitted or top-dose-only effect, or another doubt; inactive = no such curve, though single readings can be large; an effect the other way counts as inactive or inconclusive. Potency is read from the fitted curve at half-maximal effect.

`CCSC1=NC(C)(C)C=C(/C=C/c2ccc(Cl)cc2Cl)N1` gave Sfp PPTase inh inconclusive, 12-LOX inh 39.8µM*, VDR inh inconclusive, PLK1 PBD inh inconclusive, VDR confirm 14.1*, VDR FP 15.8µM*, VDR bla 23.1µM* and VDR cytotox inconclusive.
For COc1ccc(N(C(C)=O)S(=O)(=O)c2cc(OC)ccc2OC)cc1 the results were Sfp PPTase inh 14.6%, 12-LOX inh 1.8%, VDR inh -3.3% and PLK1 PBD inh -2.9%.
`Cc1cc(N/N=C/c2cccc(Cl)c2)nc(NCc2ccccc2)n1` gave Sfp PPTase inh inconclusive, 12-LOX inh 20.0%, VDR inh 5.3% and PLK1 PBD inh -2.7%.
Cc1ccc(C(=O)N[C@H](C(=O)OCC(=O)c2ccc[nH]2)C(C)C)cc1 was read as Sfp PPTase inh 16.8%, 12-LOX inh -8.4%, VDR inh -11.0% and PLK1 PBD inh 1.7%.
CCCOc1ccc(/C=C2/C(=O)ON=C2C)cc1OCC was read as Sfp PPTase inh inconclusive, 12-LOX inh inconclusive, VDR inh inconclusive, PLK1 PBD inh 1.68µM*, VDR confirm 12.6*, VDR FP 7.08µM*, VDR bla inconclusive and VDR cytotox -27.2%.
For CC1=NN(c2ccccc2)C(=O)/C1=C/c1ccc(Cl)cc1 the results were Sfp PPTase inh -22.9%, 12-LOX inh 6.31µM*, VDR inh 79.4µM*, PLK1 PBD inh 1.89µM*, VDR confirm 15*, VDR FP inconclusive, VDR bla 4.5% and VDR cytotox 9.2%.
For O=C(Nc1ccc(-n2nncc2-c2ccccc2)cc1)c1cccc(F)c1 the results were 12-LOX inh -27.5% and VDR inh 13.2%.
For COc1ccc(Br)cc1/C=N/n1c(-c2ccccc2)n[nH]c1=S the results were Sfp PPTase inh 11.0%, 12-LOX inh -2.7%, VDR inh -4.0% and PLK1 PBD inh -11.3%.
`O=S(=O)(/N=C(\Sc1ccccc1)c1ccccc1)c1ccc(Cl)cc1` gave Sfp PPTase inh 35.5µM*, 12-LOX inh inconclusive, VDR inh 79.4µM*, PLK1 PBD inh 2.38µM*, VDR confirm 11.9*, VDR FP inconclusive, VDR bla 27.2% and VDR cytotox inconclusive.
Screening COc1ccc(NC(=O)/C(Cl)=C(/Cl)S(=O)(=O)Cc2ccc(C)cc2)cn1 returned Sfp PPTase inh -2.9%, VDR inh 15.8µM*, PLK1 PBD inh 21.2µM*, VDR confirm 18.9*, VDR FP 12.6µM*, VDR bla 5.8µM* and VDR cytotox 20.6µM*.
COc1ccccc1/C=C1\CCCC2=C1Nc1nnnn1C2c1ccccc1OC (stereo not given) was read as Sfp PPTase inh 50.1µM*, 12-LOX inh 0.6%, VDR inh inconclusive, PLK1 PBD inh inconclusive, VDR confirm inconclusive, VDR FP inconclusive, VDR bla inconclusive and VDR cytotox -4.3%.
